Experiment [1] addresses ATP-dependent 6-phosphofructokinase (Trypanosoma brucei brucei) (UniProt O15648). As to the kind of experiment: qHTS Assay to Find Inhibitors of T. brucei phosphofructokinase: hit validation (AID 492961). Also: % is scaled to controls: 0 for no effect and ±100 for the full control effect. The essentials: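 Luminescence from ADP-Glo reports ADP generated as T. brucei PFK (1.25 nM) phosphorylates 0.5 mM fructose-6-phosphate using 0.1 mM ATP. Reactions ran 45 min at room temperature, pH 8.0.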
For orientation: In qHTS, concentration-response curves come from the screen itself.

Experiment [2] deals with Ubiquitin carboxyl-terminal hydrolase 1 (Homo sapiens) (UniProt O94782). As to the kind of experiment: Inhibitors of USP1/UAF1: Pilot qHTS (AID 504865). Also: nearly all actives have a fitted effect of over 35% in size. Also: potency is read from the fitted curve at half-maximal effect. In a few lines:
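In 50mM HEPES pH 7.8 containing 0.5mM EDTA, 1mM TCEP, 0.1 mg/ml BSA and 0.01% Tween-20, 1nM USP1/UAF1 is exposed to compound for 15 min, then Ub-Rho (150nM final) is added and fluorescence is read over time.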

Experiment [3] addresses Luciferin 4-monooxygenase (Photinus pyralis) (UniProt P08659). As to the kind of experiment: Biochemical firefly luciferase enzyme assay for NPC (AID 624030).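 Also: purified P. pyralis luciferase at 10 nM with luciferin and ATP substrate; 0% = DMSO and -100% = full luciferase inhibition by PTC124 control; nearly all actives have a fitted effect of over 70% in size.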 In a few lines: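 Purified P. pyralis luciferase at 10 nM in 50 mM Tris Acetate (final), luminescence read within 5 minutes of enzyme addition to compounds. Activity normalised to PTC124 versus DMSO; concentration-response curves classed by r2, magnitude and activity.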

Experiment [4] in a line: qHTS profiling for inhibitors of Plasmodium falciparum proliferation (AID 504749).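 Also: 0% = DMSO vehicle and full inhibition = artemisinin control; nearly all actives have a fitted effect of over 60% in size.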 Particulars: P. falciparum in erythrocytes, SYBR Green DNA, 72 h, at 28.7 µM (top of the series). The essentials:
(§1)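 P. falciparum-infected erythrocytes (0.3% parasitemia, 2.5% hematocrit) incubated with compound 72 h at 37 C, 5% CO2. Parasite DNA detected by SYBR Green after lysis, overnight at room temperature; normalised to 0.29 uM artemisinin and DMSO.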

Another experiment relates to AS120. Described as above. Particulars: P. falciparum in erythrocytes, SYBR Green DNA, 72 h; series mostly up to 28.7 µM. The essentials:
as §1

Another experiment concerns CP201. The experiment is described as above. Particulars: P. falciparum in erythrocytes, SYBR Green DNA, 72 h; series mostly up to 12.8 µM. In a few lines:
as §1

The test system of a further experiment is CP238. The description is as above. The conditions noted are these: P. falciparum in erythrocytes, SYBR Green DNA, 72 h; series mostly up to 12.8 µM. The essentials:
as §1

The test system of the next experiment is CP262. Described as above. Particulars: P. falciparum in erythrocytes, SYBR Green DNA, 72 h; series mostly up to 12.8 µM. The essentials:
as §1

The next experiment relates to CP265. Described as above. The conditions noted are these: P. falciparum in erythrocytes, SYBR Green DNA, 72 h; series mostly up to 12.8 µM. The essentials: as §1
In another experiment the test system is FAB9. The experiment is described as above. The conditions noted are these: P. falciparum in erythrocytes, SYBR Green DNA, 72 h; series mostly up to 12.8 µM. The essentials: as §1
The next experiment has as its system JCK. The description is as above. The conditions noted are these: P. falciparum in erythrocytes, SYBR Green DNA, 72 h; series mostly up to 12.8 µM. The essentials: as §1
Experiment [5] can be described thus: qHTS Assay for Lipid Storage Modulators (AID 1519; calls by dose curve). The conditions noted are these: Drosophila S3 cells, BODIPY lipid droplet/cell ratio, laser cytometry, cells loaded with oleic acid. In a few lines:
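Cells seeded at 5,000 per well were treated with compounds over a concentration series and loaded with oleic acid (400 uM, as added). Lipid droplet fluorescence (488 nm excitation, 500-530 nm channel) was read by laser-scanning cytometry and normalized to 20 uM Triacsin C.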

Experiment [6] has as its target Cytochrome P450 1A2 (Homo sapiens) (UniProt P05177). As to the kind of experiment: p450-cyp1a2 (AID 410; calls by dose curve). The essentials:
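Luminescent readout of luciferin formed from Luciferin-ME by human CYP1A2; data normalized against complete inhibition by 57 uM furafylline. Enzyme 20nM, substrate 100uM at Km, 100mM KPO4 buffer, 60 min reaction at room temperature.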

Experiment [7] can be described thus: Stat Signaling Pathway (AID 446; active = well fitted curve in either direction with a large enough effect, not every such curve was filed as active;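 also: ME-180 cervical cancer cells given 40 pM IL-6 alongside compound; SIE-controlled beta-lactamase reporter measured as 460/530 nm FRET emission ratio; % is scaled to controls: 0 for no effect and ±100 for the full control effect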). The conditions noted are these: ME-180 SIE beta-lactamase reporter, IL-6 stimulated, 5 h. The essentials:
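Reporter line: ME-180 cervical carcinoma, SIE-beta-lactamase. Treatment: compound with 40 pM IL-6, 5 hrs, 37 C, in low-serum OPTI-MEM with 10 mM HEPES pH 7.3. Detection: 460/530 nm fluorescence.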

Experiment [8] deals with Mitogen-activated protein kinase 10 (Mus musculus) (UniProt Q61831). As to the kind of experiment: JNK3 AlphaScreen Assay (AID 530; active = well fitted curve in either direction with a large enough effect, not every such curve was filed as active;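 also: kinase came from lysate of stimulated human HepG2 cells; signal reports phosphorylation of biotinylated GST-cJun 1-79 at Ser73 with 10 µM ATP; % is scaled to controls: 0 for no effect and ±100 for the full control effect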). In a few lines:
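Pre-activated (IL-1β/TNFα) JNK3 in HepG2 lysates phosphorylates biotin-GST-cJun(1-79), 10 uM ATP; anti-phospho-cJun(Ser73) AlphaScreen read at room temperature, pH 7.6 Tris buffer. Compounds pre-incubated 15 min as titrations.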
(In Alpha technology, singlet oxygen from a donor bead excites a nearby acceptor bead.)

Experiment [9] concerns the target 3',5'-cyclic-AMP phosphodiesterase 4B (Homo sapiens) (UniProt Q07343). As to the kind of experiment: qHTS Assay for Inhibitors of PDE-IV (AID 607; active = well fitted activation curve with a large enough effect in the main read-out, with a control signal flat, not every such curve was filed as active; also: % of control where 0% means no effect). In a few lines: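 Cell-based read-out of cAMP via a modified cyclic nucleotide-gated channel and membrane potential dye (535/590 nm) in HEK293 cells expressing PDE4 endogenously. Compounds tested up to 22.9 uM final; 100 uM RO 20-1724 reference.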

Experiment [10] can be described thus: AP1 Signaling Pathway (AID 357; active = well fitted curve in either direction with a large enough effect, not every such curve was filed as active;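 also: ME-180 reporter cells stimulated with EGF at its EC50 level; % is scaled to controls: 0 for no effect and ±100 for the full control effect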). Particulars: ME-180 (cervical carcinoma) AP-1-bla reporter, EGF-induced, beta-lactamase ratio, 5 h. The essentials:
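First, ME-180 AP-1-bla cells were cultured overnight at 37 °C in low-serum Opti-MEM. Next, titrated compounds with EC50 EGF were incubated 5 hours. Finally, CCF4 was added for 2.5 hours and the 460/530 nm ratio recorded.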

The nature of experiment [11]: NFAT Signaling Pathway (AID 444; active = well fitted curve in either direction with a large enough effect, not every such curve was filed as active). Particulars: Jurkat NFAT-bla M1, carbachol, beta-lactamase ratio, 5 h. The essentials:
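Jurkat cells with NFAT-driven β-lactamase reporter and co-expressed M1 receptor, stimulated with carbachol (final 1 uM, ~EC50), compound titration, 5 h at 37 °C. CCF4 loaded 1 h at RT; 460/530 nm ratio gave %activity and AC50.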

In experiment [12] the target is Glucocorticoid receptor (Homo sapiens) (UniProt P04150). As to the kind of experiment: GR-GFP Redistribution (AID 450;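 active = compounds whose dose series gives a full or clear partial fitted curve of increased nuclear translocation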; also: potency is read from the fitted curve at half-maximal effect). The conditions noted are these: U2OS GR-GFP nuclear translocation, laser cytometry, 2 h.
The target is the same in experiment [13]. As to the kind of experiment: GR-EFC Redistribution (AID 451; calls by dose curve; also: potency is read from the fitted curve at half-maximal effect). The conditions noted are these: CHO-K1 GR-EFC translocation, beta-gal luminescence, 2 h. In a few lines:
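CHO-K1 cells expressing nuclear EA and GR-ED fragments of b-gal; compounds titrated up to 46 uM final, 2 h at 37 C. GR nuclear translocation read as complemented b-gal luminescence after 1 h RT detection.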

Where [14] appears, read: measured here: cell count channel max response.
The mark [15] stands for this setting: measured here: lipid channel max response.
[16] abbreviates: at 7.69 µM (top of the series) unless noted.

“And” between values parts separate entries of the source, which are not always exact repeats. Identical values can stand only once. Inconclusive results are not listed. The source made the active and inactive calls. Unless noted, calls follow the shape of the dose curve; as a rule, active = well fitted curve in the direction sought with a large enough effect; inconclusive = small, poorly fitted or top-dose-only effect, or another doubt; inactive = no such curve, though single readings can be large; an effect the other way counts as inactive or inconclusive.

Sequence of 3',5'-cyclic-AMP phosphodiesterase 4B (Homo sapiens) (Q07343 whole entry, looked up): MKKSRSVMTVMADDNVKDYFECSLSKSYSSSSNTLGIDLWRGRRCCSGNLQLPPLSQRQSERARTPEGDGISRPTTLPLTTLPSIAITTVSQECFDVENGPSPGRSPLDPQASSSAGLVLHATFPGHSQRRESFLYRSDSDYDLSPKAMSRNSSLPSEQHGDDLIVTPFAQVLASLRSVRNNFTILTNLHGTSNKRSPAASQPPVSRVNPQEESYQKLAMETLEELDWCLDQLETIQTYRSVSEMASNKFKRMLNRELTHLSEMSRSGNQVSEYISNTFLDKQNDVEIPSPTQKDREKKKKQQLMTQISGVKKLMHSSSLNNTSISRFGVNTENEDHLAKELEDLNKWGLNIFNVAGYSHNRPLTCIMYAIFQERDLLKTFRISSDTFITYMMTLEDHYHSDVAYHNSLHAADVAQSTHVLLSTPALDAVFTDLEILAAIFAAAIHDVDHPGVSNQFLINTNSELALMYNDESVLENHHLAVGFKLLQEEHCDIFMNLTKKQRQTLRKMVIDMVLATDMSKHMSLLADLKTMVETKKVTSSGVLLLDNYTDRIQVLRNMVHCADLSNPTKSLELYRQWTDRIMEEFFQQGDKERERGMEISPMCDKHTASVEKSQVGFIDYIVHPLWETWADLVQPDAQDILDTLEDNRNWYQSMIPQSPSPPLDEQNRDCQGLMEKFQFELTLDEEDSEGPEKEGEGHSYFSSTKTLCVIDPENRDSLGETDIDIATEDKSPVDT
Sequence of Glucocorticoid receptor (Homo sapiens) (P04150 whole entry, looked up): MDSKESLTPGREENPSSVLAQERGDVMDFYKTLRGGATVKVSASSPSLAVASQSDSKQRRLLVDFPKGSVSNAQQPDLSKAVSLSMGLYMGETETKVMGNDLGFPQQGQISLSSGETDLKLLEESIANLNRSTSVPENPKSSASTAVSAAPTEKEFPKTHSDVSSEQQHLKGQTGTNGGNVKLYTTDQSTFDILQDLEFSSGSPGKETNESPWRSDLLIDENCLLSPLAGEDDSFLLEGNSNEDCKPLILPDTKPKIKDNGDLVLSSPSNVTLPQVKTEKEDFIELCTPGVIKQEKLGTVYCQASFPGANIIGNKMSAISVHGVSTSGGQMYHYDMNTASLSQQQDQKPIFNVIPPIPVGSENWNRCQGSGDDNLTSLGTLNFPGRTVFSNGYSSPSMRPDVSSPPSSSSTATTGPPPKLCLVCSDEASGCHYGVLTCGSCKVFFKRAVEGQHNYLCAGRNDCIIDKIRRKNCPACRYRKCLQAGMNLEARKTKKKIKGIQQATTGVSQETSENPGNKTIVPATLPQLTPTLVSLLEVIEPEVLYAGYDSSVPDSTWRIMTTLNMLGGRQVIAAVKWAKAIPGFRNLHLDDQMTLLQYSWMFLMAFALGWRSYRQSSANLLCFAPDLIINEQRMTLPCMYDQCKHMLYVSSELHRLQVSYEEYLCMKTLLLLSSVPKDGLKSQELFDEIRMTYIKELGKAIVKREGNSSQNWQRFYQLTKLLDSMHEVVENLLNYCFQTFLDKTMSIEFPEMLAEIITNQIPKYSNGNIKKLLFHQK
Sequence of Ubiquitin carboxyl-terminal hydrolase 1 (Homo sapiens) (O94782 whole entry, looked up): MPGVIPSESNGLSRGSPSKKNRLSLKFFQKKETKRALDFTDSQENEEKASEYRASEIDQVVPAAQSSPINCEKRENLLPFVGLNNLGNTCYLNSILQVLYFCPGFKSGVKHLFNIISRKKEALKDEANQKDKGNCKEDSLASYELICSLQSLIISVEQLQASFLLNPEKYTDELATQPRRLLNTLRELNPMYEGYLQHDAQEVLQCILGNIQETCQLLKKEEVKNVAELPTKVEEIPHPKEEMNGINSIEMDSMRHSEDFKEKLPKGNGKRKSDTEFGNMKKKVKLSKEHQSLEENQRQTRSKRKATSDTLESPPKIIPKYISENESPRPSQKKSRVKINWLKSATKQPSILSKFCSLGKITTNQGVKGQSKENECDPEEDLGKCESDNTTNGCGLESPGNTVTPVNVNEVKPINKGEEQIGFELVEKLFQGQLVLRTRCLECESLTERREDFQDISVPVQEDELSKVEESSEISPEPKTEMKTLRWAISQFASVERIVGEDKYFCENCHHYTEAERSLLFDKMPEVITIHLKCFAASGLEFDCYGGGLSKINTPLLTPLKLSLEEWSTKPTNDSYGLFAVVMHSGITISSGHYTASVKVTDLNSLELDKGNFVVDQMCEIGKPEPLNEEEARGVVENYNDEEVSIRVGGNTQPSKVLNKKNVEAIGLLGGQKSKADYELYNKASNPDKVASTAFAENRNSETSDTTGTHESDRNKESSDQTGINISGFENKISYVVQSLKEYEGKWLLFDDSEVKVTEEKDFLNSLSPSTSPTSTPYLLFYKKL
Sequence of Cytochrome P450 1A2 (Homo sapiens) (P05177 whole entry, looked up): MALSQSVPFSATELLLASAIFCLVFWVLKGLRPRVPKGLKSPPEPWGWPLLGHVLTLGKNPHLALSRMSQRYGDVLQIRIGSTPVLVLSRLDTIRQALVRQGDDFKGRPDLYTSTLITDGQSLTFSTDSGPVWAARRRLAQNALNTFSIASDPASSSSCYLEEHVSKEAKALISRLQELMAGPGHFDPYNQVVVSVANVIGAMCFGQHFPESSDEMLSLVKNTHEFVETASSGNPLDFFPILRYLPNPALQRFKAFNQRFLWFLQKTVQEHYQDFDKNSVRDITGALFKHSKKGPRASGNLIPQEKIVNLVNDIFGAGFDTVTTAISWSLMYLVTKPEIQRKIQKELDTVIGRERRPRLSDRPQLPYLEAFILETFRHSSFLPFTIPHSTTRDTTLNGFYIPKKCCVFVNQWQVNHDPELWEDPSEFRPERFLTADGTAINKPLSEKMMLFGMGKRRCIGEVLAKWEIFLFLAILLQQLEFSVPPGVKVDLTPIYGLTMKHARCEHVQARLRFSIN
Sequence of Luciferin 4-monooxygenase (Photinus pyralis) (P08659 whole entry, looked up): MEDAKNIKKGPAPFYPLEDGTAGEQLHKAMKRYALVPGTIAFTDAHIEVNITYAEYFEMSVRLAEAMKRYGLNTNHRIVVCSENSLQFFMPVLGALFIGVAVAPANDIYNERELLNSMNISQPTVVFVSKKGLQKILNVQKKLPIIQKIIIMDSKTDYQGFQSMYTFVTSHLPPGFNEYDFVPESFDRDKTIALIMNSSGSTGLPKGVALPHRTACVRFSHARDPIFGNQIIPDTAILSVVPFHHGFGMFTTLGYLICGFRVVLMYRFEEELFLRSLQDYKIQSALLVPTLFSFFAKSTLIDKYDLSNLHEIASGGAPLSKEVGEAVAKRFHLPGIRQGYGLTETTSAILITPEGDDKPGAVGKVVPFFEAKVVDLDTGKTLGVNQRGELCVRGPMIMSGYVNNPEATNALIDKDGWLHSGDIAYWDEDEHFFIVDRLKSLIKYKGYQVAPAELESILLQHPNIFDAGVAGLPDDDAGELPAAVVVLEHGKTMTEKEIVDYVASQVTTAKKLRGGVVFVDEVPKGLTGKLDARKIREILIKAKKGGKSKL
Sequence of ATP-dependent 6-phosphofructokinase (Trypanosoma brucei brucei) (O15648 whole entry, looked up): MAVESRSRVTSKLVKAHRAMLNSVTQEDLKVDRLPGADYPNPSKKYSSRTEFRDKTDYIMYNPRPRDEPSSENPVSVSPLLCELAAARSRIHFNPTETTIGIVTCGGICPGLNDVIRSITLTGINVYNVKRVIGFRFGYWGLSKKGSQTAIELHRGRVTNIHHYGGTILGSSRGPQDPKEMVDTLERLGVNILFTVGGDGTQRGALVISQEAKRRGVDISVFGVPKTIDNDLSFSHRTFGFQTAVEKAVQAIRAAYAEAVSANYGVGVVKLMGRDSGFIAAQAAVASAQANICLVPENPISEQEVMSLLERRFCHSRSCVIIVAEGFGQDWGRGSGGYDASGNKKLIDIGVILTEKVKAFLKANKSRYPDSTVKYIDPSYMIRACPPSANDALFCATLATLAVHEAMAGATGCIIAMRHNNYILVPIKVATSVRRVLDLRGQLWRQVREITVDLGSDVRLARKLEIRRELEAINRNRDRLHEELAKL

On to `O=c1[nH]cnc2c1ncn2C1OC(CO)C(O)C1O` (stereo not drawn), for which the result in [1] and in experiment [3] was inactive. The Potency result (in experiment [2]; with AS120; with CP201; in the experiment on CP238; with CP262; in the experiment with CP265) was “inactive” in each case. In addition, the Potency entry with FAB9 and with JCK was “inactive” each time. In addition, the activity, negative = inhibition in experiment [4] (parasite line B) is 13.3% (inactive).
Turning to `CC(=O)Oc1cc(OC(C)=O)c2c(c1)OC(c1ccc(OC(C)=O)c(OC(C)=O)c1)C(OC(C)=O)C2` (stereo not drawn), the activity change, negative = inhibition in experiment [5] (at 57.5 µM (top of the series)) is 6.42% (inactive) and -10.2% (inactive). Moreover, the max response in experiment [5] (setting [14]) was 0.329% and -6.77%; in experiment [5] (setting [15]), 6.69% and -15%. Also, the Potency result in [2] is “inactive”.
As to `Nc1ccccc1C(=O)CC(N)C(=O)O` (stereo not drawn), the activity change, negative = inhibition in [5] (at 57.5 µM (top of the series)) was 9.57% (inactive) and 2.83% (inactive). The max response was 10.9% and 14.4% in [5] (setting [14]); 21.6% and 17.6% in [5] (setting [15]).
On to `CO/N=C(/C(=O)NC1C(=O)N2C(C(=O)O)=C(CSc3nc(=O)c(O)nn3C)CSC12)c1csc(N)n1` (stereo not drawn), for which the activity change, negative = inhibition in experiment [5] (at 57.5 µM (top of the series)) was 7.84% (inactive) and 13.9% (inactive). Further, the max response in [5] (setting [14]) was 7.61% and 7.25%; in experiment [5] (setting [15]) it was 18.4% and 25.1%. Moreover, the Potency entry (in experiment [2]; in the experiment on AS120; with CP201; in the experiment with CP238; with CP262; with CP265) was “inactive” in each case. Besides, the Potency result in the experiment on FAB9 and with JCK was “inactive” each time. Also, the result in experiment [3] was inactive. Further, the activity, negative = inhibition was 11.8% (inactive) in experiment [4] (parasite line A) and 6.03% (inactive) in experiment [4] (parasite line B).
In the case of `O=c1c(O)c(-c2ccc(O)cc2)oc2ccccc12`, in experiment [5] (at 57.5 µM (top of the series)), the activity change, negative = inhibition was 8.84% (inactive). Moreover, the values for the max response in [5] (setting [14]) and in experiment [5] (setting [15]) were -12.3% and -1%, respectively.
`CN(C)CC[C@H](c1ccc(Br)cc1)c1ccccn1`: the Potency result in experiment [6], in [8], in experiment [9] and in experiment [2] was “inactive” throughout. In addition, the figures for the activity, negative = inhibition in experiment [7] (at 17.2 µM (top of the series)) and in experiment [7] (at 38 µM (top of the series)) were -5.49% (inactive) and -29.8% (inactive), respectively. Moreover, the activity change, negative = inhibition in experiment [5] (at 25.7 µM (top of the series)) was -2.32% (inactive). The max response in experiment [5] (setting [14]) was -4.35%; in [5] (setting [15]), -5.95%.
In the case of `Nc1ccn(C2OC(CO)C(O)C2O)c(=O)n1` (stereo not drawn), the activity change, negative = inhibition in experiment [5] (at 57.5 µM (top of the series)) was 2.01% (inactive) and 0.795% (inactive). Also, the max response in experiment [5] (setting [14]) is -9.2% and 5.05%; in [5] (setting [15]), -5.62% and 10.3%.
Regarding `O=C(O)[C@H]1CCCN(CCC=C(c2ccccc2)c2ccccc2)C1`, the activity change, negative = inhibition in experiment [10] (setting [16]) is 3.95% [at 38 µM] (inactive); in experiment [11] (setting [16]) it was -15.6% [at 38 µM] (inactive); in experiment [5] (at 57.5 µM (top of the series)), -4.66% (inactive). Also, in experiment [7] (setting [16]), the activity, negative = inhibition was 26.3% [at 38 µM] (inactive). The Potency in [12] and in experiment [13] was > 46 µM (inactive) in each case. Further, the Potency result in experiment [8] and in experiment [9] was “inactive” each time. For the same compound, the max response in experiment [5] (setting [14]) was -22.7%; in experiment [5] (setting [15]) it was -26.7%.
Turning to `COc1ccc([C@H]2Sc3ccccc3N(CCN(C)C)C(=O)[C@H]2OC(C)=O)cc1`, the activity change, negative = inhibition in [10] (at 17.2 µM (top of the series)) was -10.4% (inactive); in experiment [10] (at 38 µM (top of the series)), -3.25% (inactive); in experiment [11] (at 17.2 µM (top of the series)), -5.79% (inactive); in experiment [11] (at 38 µM (top of the series)) it was -3.5% (inactive). Besides, the Potency entry in [6], in [9] and in [2] was “inactive” in each case. For the same compound, the activity, negative = inhibition was -1.38% (inactive) in experiment [7] (at 17.2 µM (top of the series)) and 7.22% (inactive) in [7] (at 38 µM (top of the series)). In addition, the Potency is > 46 µM (inactive) and > 20.6 µM (inactive) in experiment [12]; > 46 µM (inactive) and > 20.6 µM (inactive) in [13].
As to `CN(C)CCOC(c1ccccc1)c1ccccc1` (tested in a mixture with another compound), the activity change, negative = inhibition in experiment [10] (setting [16]) was 27.4% [at 17.2 µM] (inactive) and 19.6% [at 17.2 µM] (inactive); in experiment [11] (setting [16]) it was -93.6% [at 17.2 µM] (active); in experiment [5] (at 25.7 µM (top of the series)), -3.15% (inactive). The activity, negative = inhibition in experiment [7] (setting [16]) was 7.8% [at 17.2 µM] (inactive) and 0.334% [at 17.2 µM] (inactive). Further, the Potency result in experiment [8] and in [9] was “inactive” throughout. Further, the max response is -0.682% in experiment [5] (setting [14]) and -4.36% in experiment [5] (setting [15]).
In the case of `CC(=O)Oc1c(C)c(C)c2c(c1C)CCC(C)(CCCC(C)CCCC(C)CCCC(C)C)O2` (stereo not drawn), in experiment [5] (at 57.5 µM (top of the series)), the activity change, negative = inhibition is 7.46% (inactive) and -0.674% (inactive). Also, the max response is 1.52% and -6.76% in experiment [5] (setting [14]); 12.6% and -6.49% in experiment [5] (setting [15]). In addition, the Potency result in [2] is “inactive”.
As for `N#C/C(=C\c1ccc(O)c(O)c1)C(=O)NCCCCc1ccccc1`, the Potency in experiment [12] is > 46 µM (inactive); in [13], > 46 µM (inactive); in [2] it was 35.5 µM (active).

Source of the values: PubChem BioAssay (NCATS).
